Laboratory results taken from the OligoGym collection.

How the values were obtained:
Experiment in all cases: pooled miR-30 sensor sort-seq; sequence = guide strand
Details in all cases: shRNA
SLC13A5 = target: SLC13A5
SLC12A1 = target: SLC12A1
SLC10A7 = target: SLC10A7
SLC12A6 = target: SLC12A6
SLC20A1 = target: SLC20A1
SLC22A7 = target: SLC22A7
SLC25A25 = target: SLC25A25
SLC26A8 = target: SLC26A8
SLC27A5 = target: SLC27A5
SLC26A5 = target: SLC26A5
SLC28A2 = target: SLC28A2
Further: reference of the scale not given here.

TTTTTCTTGCTCTCTAGCCCGC
sensor-assay potency score (higher = more potent) (SLC13A5): -0.694

TTGATGACAAACATGACTGCAC
sensor-assay potency score (higher = more potent) (SLC12A1): 0.915

TTTAGCTCCAGCGATCGCCAGC
sensor-assay potency score (higher = more potent) (SLC10A7): -1.45

TTTCTTGCTCTCTAGCCCGCAG
sensor-assay potency score (higher = more potent) (SLC13A5): -0.697

TATCTTTGATAGTCGCTTCCAA
sensor-assay potency score (higher = more potent) (SLC12A1): 0.0928

TAAACTATGTTTACTTACCAAA
sensor-assay potency score (higher = more potent) (SLC10A7): -1.05

TAAGTCTTCATCTAGTTTCAGT
sensor-assay potency score (higher = more potent) (SLC12A6): -0.702

TACTGTTGTCTTCTAATTGGGC
sensor-assay potency score (higher = more potent) (SLC12A6): -0.548

TAGCTTGTAGCAGCCTCGGTGC
sensor-assay potency score (higher = more potent) (SLC12A6): -1.11

TTGTAGACTCAACTACTTCTTA
sensor-assay potency score (higher = more potent) (SLC12A1): -0.589

TTTCTTGTTTATCAACAGCAGT
sensor-assay potency score (higher = more potent) (SLC12A1): -1.1

TATCTTCGGACAATCTGTCCAA
sensor-assay potency score (higher = more potent) (SLC10A7): -0.198

ATGAGGAGTACACTGCTGCTGA
sensor-assay potency score (higher = more potent) (SLC10A7): -0.89

TTACTCGGGAACTAGATCGAGA
sensor-assay potency score (higher = more potent) (SLC12A6): -0.428

TTGTCCACCAGCTCCAGGCCGG
sensor-assay potency score (higher = more potent) (SLC13A5): -0.842

TTGAGTGCTGGCTTCCACCAGT
sensor-assay potency score (higher = more potent) (SLC12A1): -0.0176

TACTGGACACACACCTGCCTGG
sensor-assay potency score (higher = more potent) (SLC13A5): -0.809

TTGTTAACTATAACCTCGTTGA
sensor-assay potency score (higher = more potent) (SLC12A6): -0.0795

TTGTCTCTGAGAACAACCCCTT
sensor-assay potency score (higher = more potent) (SLC12A6): -0.146

TAGCTCTTTGTACAGGCCGGAA
sensor-assay potency score (higher = more potent) (SLC20A1): -1.38

TTCAATATCACCAACAGACAAC
sensor-assay potency score (higher = more potent) (SLC20A1): -1

TGAAGCTGTCCTCACACACTGG
sensor-assay potency score (higher = more potent) (SLC22A7): -0.999

TCGGAGGACACTAGCAGTCTAG
sensor-assay potency score (higher = more potent) (SLC22A7): -0.985

TAGACTGCAAGGTCGATGCCGG
sensor-assay potency score (higher = more potent) (SLC25A25): -0.614

TTCTTTTTGTCCAAACTCTTAA
sensor-assay potency score (higher = more potent) (SLC25A25): -1.04

TTGAGCTTCATCTCTTTGGAGA
sensor-assay potency score (higher = more potent) (SLC26A8): -0.991

TAAACCACATCATCAGCTGTGG
sensor-assay potency score (higher = more potent) (SLC27A5): -0.167

TTGTAGTAAACGTCGCCCGATT
sensor-assay potency score (higher = more potent) (SLC27A5): -1.15

TTTATTTTCAAATCGCTCTGTG
sensor-assay potency score (higher = more potent) (SLC26A8): 0.487

TTAATGAGGCCAAACAACCTGC
sensor-assay potency score (higher = more potent) (SLC26A5): -0.462

TTGACTAAGCCCATGTTGCCTT
sensor-assay potency score (higher = more potent) (SLC27A5): -0.405

ATCTTCTTGAACAATCTGGCGT
sensor-assay potency score (higher = more potent) (SLC28A2): -0.838

TTTGTTCTTGTATTGAGACAGT
sensor-assay potency score (higher = more potent) (SLC28A2): -0.497

TTGAATTGTCATTCTTGTCTGT
sensor-assay potency score (higher = more potent) (SLC26A8): 0.809

TTGTGTGTAGTCTTTCCTGGAG
sensor-assay potency score (higher = more potent) (SLC26A5): -0.0771

AATCGATACATACACATCCATT
sensor-assay potency score (higher = more potent) (SLC26A8): -1.59
